Shown are actives, neighbours in structure and some others; about 2% of the full set was active somewhere.
TDP43 rescue = rescues yeast growth from TDP-43 toxicity; AID 652104; Potency, µM (titrated, usually from 46.1 µM), inactives show at the top dose growth rescue (activation), usual class: activators; hit rate 1.8% among 410,000; TDP-43 expressing yeast growth rescue, BacTiter-Glo, 24 h; also: potency is read from the fitted curve at half-maximal effect; % of control where 0% means no effect; nearly all actives have a fitted effect of over 50% in size
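Yeast cells expressing TDP-43 under galactose induction are exposed to compounds for 24 hr at 30 deg C. BacTiter-Glo luminescence measures growth, so protective compounds score as activators.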
mIDH1 inhibitor = blocks human mutant IDH1 R132H enzyme; O75874; IDH1-R132H enzyme, NADPH consumption, diaphorase/resazurin fluorescence; Potency, µM (top dose mostly 76.6 µM), for inactives: at the top dose activity change, negative = inhibition, usual class: inhibitors; hit rate 0.093% among 390,000; AID 602179; also: potency is read from the fitted curve at half-maximal effect; % is scaled to controls: 0 for no effect and ±100 for the full control effect; nearly all actives have a fitted effect of over 65% in size
Target sequence (O75874 whole entry R132H, stated change not applied): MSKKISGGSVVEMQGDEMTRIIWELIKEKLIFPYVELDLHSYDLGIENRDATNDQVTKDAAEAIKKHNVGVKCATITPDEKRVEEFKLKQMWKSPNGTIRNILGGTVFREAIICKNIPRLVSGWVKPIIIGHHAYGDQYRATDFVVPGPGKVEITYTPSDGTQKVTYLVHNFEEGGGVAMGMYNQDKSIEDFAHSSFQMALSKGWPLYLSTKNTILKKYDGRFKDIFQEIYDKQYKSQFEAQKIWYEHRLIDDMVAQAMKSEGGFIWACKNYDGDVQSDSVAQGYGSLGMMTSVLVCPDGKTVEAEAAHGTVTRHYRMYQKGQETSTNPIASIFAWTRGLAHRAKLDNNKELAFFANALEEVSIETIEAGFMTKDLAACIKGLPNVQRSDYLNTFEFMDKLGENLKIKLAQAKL
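IDH1-R132H (0.5 ug/mL) preincubated 30 min with compound, then NADPH (0.016 mM) and alpha-KG (2 mM) added; 80 min at RT, pH 7.5. Remaining NADPH coupled via diaphorase/resazurin to fluorescence (540/590 nm); concentration-response curves normalized to no-enzyme control.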
FUS yeast rescue = FUS proteinopathy suppression in yeast; S. cerevisiae FUS-expressing, growth rescue, OD600, 24 h; Potency, µM (top dose mostly 76.6 µM), most hits filed as activators; hit rate 0.24% among 390,000;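 also: potency is read from the fitted curve at half-maximal effect; plate controls were DMSO vehicle for no effect and reference control for full effect; nearly all actives have a fitted effect of over 55% in size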
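FUS-expressing yeast, raffinose-pregrown, induced in 2% galactose minimal medium at OD 0.005; compounds in a dilution series, 24hr at 30C. Growth restoration read as absorbance at 600 nm. CP55940 positive control, DMSO negative.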
LDHA block = LDHA (human) enzyme inhibition; hit rate 0.15% among 480,000; AID 1347041; purified LDHA, NADH/diaphorase-resazurin fluorescence; stronger effect = lower value; activity change, % (values are at about 110 or 230 µM); in the data active = activity change below about -30%; inconclusive = mostly about -25% to -30%;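 also: plate controls were DMSO wells for no effect and wells without enzyme for full effect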
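Resorufin fluorescence (ex540/em590), read at 0 and 20 min after diaphorase/resazurin addition, reports the NADH left after a 5 min room-temperature reaction of 2 nM human LDH5 with 0.06 mM NADH and 0.2 mM pyruvate.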
Abeta rescue = restores growth of yeast expressing A-beta42 peptide; yeast expressing A-beta42, growth rescue, OD600, 48 h; response scale: 0% DMSO, 100% iron-clioquinol control; hit rate 0.063% among 410,000; Potency, µM (top dose mostly 46.1 µM), actives largely listed as activators; also: potency is read from the fitted curve at half-maximal effect; nearly all actives have a fitted effect of over 55% in size
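Yeast growth medium received pinned compounds, then yeast cells expressing toxic A-beta were added; plates incubated at 30 C for 48 hr. Growth read as absorbance at 600 nm, normalized to DMSO and equimolar FeCl3 plus clioquinol controls.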
aSyn yeast inh = rescues yeast growth from alpha-synuclein toxicity; Yeast expressing alpha-synuclein, growth rescue, BacTiter-Glo, 24 h; Potency, µM (highest dose often 46.1 µM), inactives show at the highest dose growth rescue (activation), actives largely listed as activators; hit rate 0.14% among 370,000; AID 652106; also: potency is read from the fitted curve at half-maximal effect; % of control where 0% means no effect; nearly all actives have a fitted effect of over 65% in size
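Screening used galactose-induced yeast with toxic alpha-synuclein levels, exposed to compound for 24 hr at 30 deg C. Cell growth, read with BacTiter-Glo luminescence, gave the measured signal.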
* marks the source's active call; other numbers are inactive results; i = inactive; ? = inconclusive; · = not tested or not shown. Unless noted, calls follow the shape of the dose curve; as a rule, active = well fitted curve in the direction sought with a large enough effect; inconclusive = small, poorly fitted or top-dose-only effect, or another doubt; inactive = no such curve, though single readings can be large; an effect the other way counts as inactive or inconclusive.

SMILES | TDP43 rescue | mIDH1 inhibitor | FUS yeast rescue | LDHA block | Abeta rescue | aSyn yeast inh
COc1cn(-c2ccccc2)nc1C(=O)Nc1ccc(C)cc1 | ? | -2.9% | i | -3.1 | i | 5.9%
COc1ccc([N+](=O)[O-])cc1NC(=O)C(C)OC(=O)C1CCCC1 (configuration not stated) | 26.7% | 0.0% | i | -14.2 | i | -2.9%
Cc1csc2ncc(C(=O)NCc3ccccc3Cl)c(=O)n12 | 22.4µM* | -2.6% | i | -11.1 | i | -1.5%
COCc1cc(=O)[nH]c(SCCS(=O)(=O)c2ccc(Cl)cc2Cl)n1 | 6.31µM* | 1.5% | i | -2.1 | i | -15.3%
COc1cccc(-c2[nH]nc3c2C(c2ccccc2F)C(C#N)=C(N)O3)c1 (configuration not stated) | · | · | · | -8.0 | · | ·
CN(C)c1ccc(NC(=O)COC(=O)c2cccc(S(=O)(=O)N3CCc4ccccc43)c2)cc1 | · | · | · | 6.2 | · | ·
CN(Cc1ccco1)C(=O)c1cc(-c2cccs2)nc2ccccc12 | · | · | · | 16.1 | · | ·
c1ccc(-c2cc(-c3nc4ccccc4[nH]3)c3ccccc3n2)cc1 | 15.8µM* | 4.7% | i | 0.4 | i | -0.9%
Nc1c(C(=O)NCc2ccco2)nnn1CC(=O)Nc1ccccc1 | -2.9% | 12.1% | 39.8µM* | -0.3 | i | -6.7%
Cc1[nH]c2ccccc2c1C(=O)C(C)Cl (configuration not stated) | · | · | · | 3.5 | · | ·
COc1ccccc1N1CCN(C(=O)c2cc3c(s2)CCCCC3)CC1 | 22.4µM* | 4.2% | i | 0.9 | i | 2.4%
Cc1cc(/C=C/C(=O)c2ccc(F)cc2)cc(C)c1O | · | · | · | 14.8 | · | ·
Cc1cc(-c2nc(-c3ccncc3)no2)ccc1[N+](=O)[O-] | 11.2µM* | 4.7% | i | -2.4 | i | -2.6%
COc1ccccc1NS(=O)(=O)c1ccc(Br)s1 | 11.2µM* | 7.3% | i | -13.8 | i | 22.0%
Cc1ccn2c(Nc3ccc4c(c3)OCCO4)c(-c3ccsc3)nc2c1 | · | · | · | 4.0 | · | ·
COc1ccc(CCCNC(=O)C2Cc3c(-c4ccccc4)ccnc3O2)cc1 (configuration not stated) | 31.6µM* | · | i | -5.8 | i | 15.5%
O=C(CCc1c[nH]c2ccccc12)Nc1ccc(N2CCCCC2)cc1 | · | · | · | 9.6 | · | ·
COc1ccccc1C(=O)NS(=O)(=O)c1ccc(C)cc1 | 17.8µM* | 3.1% | i | -2.7 | i | ?
CCOC(=O)/C=C/C(=O)OCC(=O)Nc1ccc([N+](=O)[O-])cc1 | 14.1µM* | -9.7% | i | -8.0 | · | -21.5%
COc1ccc(C(=O)C(C)Oc2ccc(C#N)cc2OC)cc1 (configuration not stated) | · | · | · | -1.4 | · | ·
O=C(NC1CCCCC1)c1ccc(-c2cn[nH]c2)c2ccoc12 | 22.4µM* | · | i | -10.6 | i | -0.2%
O=C1CC(c2cccc(Cl)c2)c2cc3c(cc2N1)CCC3 (configuration not stated) | -0.7% | 2.2% | i | 1.7 | i | 3.98µM*
O=C1[C@@H]2CSC(c3ccc(Cl)cc3)N2C(=O)N1c1ccccc1 (some centres not stated) | 35.5µM* | -0.2% | i | -0.9 | i | ·
O=C1C(NS(=O)(=O)c2cccs2)=C(N2CCOCC2)C(=O)c2ccccc21 | -10.3% | 1.1% | i | 26.7 | i | 3.0%
Clc1ccccc1CN1CCc2ccccc2C1 | · | · | · | -0.3 | · | ·
CC1C(=O)CCN(CCCO)C1C (configuration not stated) | · | · | · | -6.2 | · | ·
NC(=O)c1cn(-c2ccccc2)nc1-c1cccnc1 | 12.6µM* | 1.3% | i | 3.8 | i | 0.2%
